According to PubChem BioAssay (NCI):
This is part of a sample that, as a whole, favours compounds with a hit. Of some 79,000 tested, about 15% had one in any assay. A number with no mark means an inactive call. Calls of active or inactive are those of the source. Rule as the data show it: active = growth inhibition above about 70%; inactive = the rest.

How the values were obtained:
[1] = NCI Yeast Anticancer Drug Screen. Data for the rad50 strain (AID 155);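 also: 0% = growth of vehicle-only cultures of the same strain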; details: S. cerevisiae rad50 strain growth inhibition, active compounds read high
In short: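 Vehicle-treated cultures provide the reference for the growth inhibition reported for compound-exposed, repair-deficient yeast.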

[2] = NCI Yeast Anticancer Drug Screen. Data for the mec2-1 strain (AID 157); details: S. cerevisiae mec2-1 strain, active compounds read high
In short: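 Vehicle-treated cultures served as reference for growth inhibition of compound-exposed mec2-1 yeast.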

[3] = NCI Yeast Anticancer Drug Screen. Data for the sgs1 mgt1 strain (AID 161);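 also: 0% = growth of cultures given vehicle only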; details: S. cerevisiae sgs1 mgt1 strain, active compounds read high
In short: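 Mutant yeast exposed to compound; growth scored against vehicle-only wells.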

[4] = NCI Yeast Anticancer Drug Screen. Data for the cln2 rad14 strain (AID 165);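 also: 0% = growth equal to vehicle treated cultures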; details: S. cerevisiae cln2 rad14 strain, active compounds read high
In short: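 Each compound was tested on cln2 rad14 yeast. Inhibition of growth was calculated against vehicle-exposed controls.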

[5] = NCI Yeast Anticancer Drug Screen. Data for the bub3 strain (AID 167); details: S. cerevisiae bub3 mutant strain, active compounds read high
In short: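 Mutant yeast screening strain plus compound; vehicle-treated cultures serve as the 0% inhibition reference.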

[6] = NCI Yeast Anticancer Drug Screen. Data for the mlh1 rad18 strain (AID 175); details: S. cerevisiae mlh1 rad18 strain growth inhibition, active compounds read high
In short: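 Vehicle-treated cultures served as the reference for growth inhibition in a yeast strain carrying DNA damage repair alterations exposed to each compound.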

[7] = at 5.0 µM (retest, dose inferred, filed as 0.5)
[8] = at 50.0 µM (retest, dose inferred, filed as 5.0)

| SMILES | growth inhibition [1, 7] | growth inhibition [1, 8] | growth inhibition ([1]; at 50.0 µM) | growth inhibition [2, 7] | growth inhibition [2, 8] | growth inhibition ([2]; at 50.0 µM) | growth inhibition [3, 7] | growth inhibition [3, 8] | growth inhibition ([3]; at 50.0 µM) | growth inhibition [4, 7] | growth inhibition [4, 8] | growth inhibition ([4]; at 50.0 µM) | growth inhibition [5, 7] | growth inhibition [5, 8] | growth inhibition ([5]; at 50.0 µM) | growth inhibition [6, 7] | growth inhibition [6, 8] | growth inhibition ([6]; at 50.0 µM) |
| --- | --- | --- | --- | --- | --- | --- | --- | --- | --- | --- | --- | --- | --- | --- | --- | --- | --- | --- |
| CC(=O)N=C1N(/C=C2\C(=O)Oc3ccccc3C2=O)C(=O)/C(=C/c2ccc(Cl)cc2Cl)N1C | 1% | 92% (active) | 91.8% (active) | 11% | 96% (active) | 95% (active) | 7% | 90% (active) | 94.2% (active) | -3% | 91% (active) | 89.8% (active) | 23% | 87% (active) | 93.4% (active) | -4% | 91% (active) | 91.6% (active) |
| OCCCNc1nc2c(Cl)cc(Cl)cc2c2ccccc12 | 16% | 49% | 50% | 6% | 28% | 15.4% | 8% | 30% | 72.7% (active) | -6% | -16% | 19.4% | -6% | -5% | 76.2% (active) | 4% | 30% | 92.8% (active) |
| CCC(=O)OC1CCC(C2CCCCC2)CC1 (configuration not stated) | 3% | 8% | -4.95% | 1% | 2% | -9.55% | 2% | 5% | 16.7% | 5% | 7% | -21.2% | 65% | 70% (active) | 61.1% | 4% | 10% | 36.8% |
| O=[N+]([O-])c1cccc(/C=N/Nc2ccc3ccccc3n2)c1O | 30% | 20% | 98% (active) | 1% | -23% | 98.8% (active) | 26% | 24% | 97.4% (active) | 1% | 3% | 93.3% (active) | 2% | 7% | 97.8% (active) | 16% | 14% | 97.5% (active) |
| COc1ccc(C)c2nc3ccccc3nc12 | -119% | 86% (active) | 97% (active) | -42% | 24% | 74.5% (active) | -64% | 51% | 38.7% | -49% | 37% | 56.2% | -58% | 31% | 91.9% (active) | -110% | 67% | 87.7% (active) |
| CN=C(N)N/N=C(\C)c1ccc2c(c1)Cc1cc(Cl)ccc1-2 | 34% | 37% | 98.8% (active) | 16% | 38% | 97% (active) | 13% | 97% (active) | 98.7% (active) | 8% | 56% | 93.1% (active) | 7% | 90% (active) | 98.7% (active) | 9% | 97% (active) | 98.5% (active) |
| C/C(=N\NC(N)=S)C(CN1CCCCC1)C(C1=C(O)c2ccccc2OC1)c1ccccc1 (configuration not stated) | 10% | 38% | 64.7% | 6% | 45% | 63% | 19% | 67% | 68.5% | 22% | 62% | 53.7% | 32% | 70% (active) | 71.8% (active) | 20% | 55% | 67.5% |
| Cc1ccnc(NS(=O)(=O)c2ccc(N=Cc3c4ccccc4nc4cc(Cl)ccc34)cc2)n1 | 58% | 15% | 99.4% (active) | 32% | 38% | 99.2% (active) | 41% | 23% | 99.4% (active) | 16% | 1% | 99% (active) | 40% | -2% | 58.1% | 24% | 11% | 99.3% (active) |
| CCN(CC)CCNC(=O)c1ccc(N=Cc2cc(Cl)cc(Cl)c2O)cc1 | 48% | 49% | 81.2% (active) | 32% | 48% | 91% (active) | 49% | 97% (active) | 88.8% (active) | 24% | 99% (active) | 84.8% (active) | 88% (active) | 97% (active) | 89.2% (active) | 46% | 39% | 85.7% (active) |
| Cc1cccc[n+]1CC(=O)c1cccc(O)c1 | 1% | -2% | -11.1% | -2% | 4% | -3.5% | 0% | -2% | -7.45% | 4% | -4% | 36.6% | 1% | -3% | -13.6% | -2% | -4% | 7.25% |
| O=C(c1ccccc1)C(C(=O)c1ccccc1)c1ccc2ccccc2n1 | 0% | 1% | 19.2% | 1% | -4% | 2.75% | -2% | -1% | 63.5% | -2% | 1% | 9.75% | 1% | -4% | 19.1% | -2% | -3% | 22.9% |
| COC(=O)C(=O)C(=O)C1CCCC(c2ccccc2)C1=O (configuration not stated) | 1% | 96% (active) | 96.3% (active) | 0% | 97% (active) | 98% (active) | 1% | 53% | 71.6% (active) | 2% | 98% (active) | 94.8% (active) | -11% | 98% (active) | 97.8% (active) | -10% | 97% (active) | 96.4% (active) |
| CC(C)c1cc(C(=O)[O-])c(O)c(C(C)C)c1.CC(C)c1cc(C(=O)[O-])c(O)c(C(C)C)c1.CC(C)c1cc(C(=O)[O-])c(O)c(C(C)C)c1.CC(C)c1cc(C(=O)[O-])c(O)c(C(C)C)c1.CC(C)c1cc(C(=O)[O-])c(O)c(C(C)C)c1.CC(C)c1cc(C(=O)[O-])c(O)c(C(C)C)c1.[Cu+2].[Mn+2].[Mn+2] | 40% | 63% | 43.5% | 38% | 57% | 50.5% | 31% | 70% (active) | 44.5% | 34% | 53% | 50.7% | 37% | 66% | 55% | 39% | 66% | 82.1% (active) |
| Cc1ccc(C(=O)N2CCN(C(=O)c3ccc(C)cc3)c3ccccc32)cc1 | -14% | 6% | 42.5% | -13% | -19% | 33.7% | -10% | 30% | 40.8% | -7% | 14% | 36.6% | -3% | 43% | 75.8% (active) | -26% | 14% | 18.9% |
| CC(Br)Cc1ccc2c(c1)OCO2 (configuration not stated) | 3% | 0% | 1.15% | 2% | -2% | 44.5% | 3% | -3% | 19.8% | 3% | -1% | -3.8% | -10% | -14% | -28.5% | -4% | 1% | -12.4% |
| COc1ccc(C2Oc3ccc(Cl)cc3C=C2[N+](=O)[O-])cc1OC (configuration not stated) | 89% (active) | 97% (active) | 74% (active) | 91% (active) | 96% (active) | 77% (active) | 86% (active) | 97% (active) | 85.5% (active) | 63% | 96% (active) | 84.3% (active) | 88% (active) | 96% (active) | 86.7% (active) | 95% (active) | 97% (active) | 86.2% (active) |
| CCNC(=S)N/N=C/c1ccccn1 | -15% | 95% (active) | 81.5% (active) | -42% | 92% (active) | 84% (active) | -29% | 95% (active) | 78.2% (active) | -21% | 95% (active) | 81.2% (active) | -15% | 95% (active) | 82.5% (active) | -33% | 97% (active) | 76.5% (active) |
| CNC(=O)OCC1=CC(=O)C(OC)=C(OC)C1=O | -15% | -8% | 4.5% | -12% | -14% | 11.9% | -10% | -2% | 28.4% | -6% | -5% | 9.55% | -9% | -6% | -20.6% | -8% | -5% | 8.95% |
| O=C(CNC(=O)Nc1ccc(NC(=O)NCC(=O)Nc2ccc(C3=NCCN3)cc2)cc1)Nc1ccc(C2=NCCN2)cc1 | 3% | -2% | 98.2% (active) | -16% | -3% | 88.4% (active) | 2% | -3% | 98.8% (active) | 5% | 5% | 30.7% | 0% | -5% | 96.4% (active) | 4% | 20% | 95.2% (active) |
